From the supplement of paper PMC10849652
About 8,800 targets were measured; listed, in parts, are those with a hit and a random draw of the rest. About 0.5% of all pairs of compound and target were hits. Values without a mark were called inactive.

How the values were obtained:
Assay in all cases: log2 fold change, soluble protein after heating vs DMSO (PISA); higher = thermal stabilisation; K562 lysate, 10 uM; active = over 0.2 and 3.5 SD of the protein, either way, in both replicates (recomputed)
[1] = compound: C/C(=N\NC(=O)C1=CC(=CC=C1)S(=O)(=O)N2CCOCC2)/C3=C(C=CC(=C3)Cl)O
Procedure, shortened: (§1)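 K562 pellets were dounce-homogenised in PBS pH 7.4 with 1 mM MgCl2, and the crude extract at 1 mg/mL protein was treated with 10 μM compound for 30 min. Aliquots were heated for 3 min across 48°C-58°C, pooled, and brought to 0.5% NP-40 at 4°C; soluble protein was the supernatant after 21,000xg for 90 min. Soluble protein was quantified by TMTpro 16plex LC-MS/MS with channel sums equalised, and reported as log2 fold change in thermal stability against DMSO controls, with values from duplicates.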

[2] = compound: C1=CC2=C(C=CC(=C2)/C=C\3/C(=O)NC(=NCC4=CC=CS4)S3)N=C1
Procedure, shortened: as §1

[3] = compound: C1=CC2=NC=CN=C2C=C1/C=C/3\C(=O)NC(=O)S3
Procedure, shortened: as §1

[4] = compound: C1=CC=C2C(=C1)C3=NNC4=CC=CC(=C43)C2=O
Procedure, shortened: as §1

[5] = compound: C1CCN(C1)C(=O)NC2=CC=CC(=C2)NC3=NC=C(C(=N3)NCCC4=CN=CN4)Br
Procedure, shortened: as §1

[6] = compound: C1CN(CCC1(CC2=CC=C(C=C2)Cl)N)C3=NC=NC4=C3C=CN4
Procedure, shortened: as §1

ibrutinib = compound: C=CC(=O)N1CCC[C@@H](n2nc(-c3ccc(Oc4ccccc4)cc3)c3c(N)ncnc32)C1 [ibrutinib]
Procedure, shortened: as §1

[7] = compound: CC1=C(C2=C(C=C1)C(=O)C3=CC=CC=C3N2CCCN)C
Procedure, shortened: as §1

[8] = compound: CC1=C(C=C(C=C1)NC(=O)C2=CC(=CC=C2)C(C)(C)C#N)NC3=CC4=C(C=C3)N=CN(C4=O)C
Procedure, shortened: as §1

erlotinib = compound: C#Cc1cccc(Nc2ncnc3cc(OCCOC)c(OCCOC)cc23)c1 [erlotinib]
Procedure, shortened: as §1

[9] = compound: C1=CC(=CC=C1C2=NC3=C(N2)C=C(C=C3)C(=O)N)OC4=CC=C(C=C4)Cl
Procedure, shortened: as §1

[10] = compound: C1=CC=C(C=C1)C2=NC(=C(N2)C3=CC=NC=C3)C4=CC(=C(C=C4)Cl)O
Procedure, shortened: as §1

IRAK-1-4 Inhibitor I = compound: C1COCCN1CCN2C3=CC=CC=C3N=C2NC(=O)C4=CC(=CC=C4)[N+](=O)[O-] [IRAK-1-4 Inhibitor I]
Procedure, shortened: as §1

ralimetinib = compound: CC(C)(C)Cn1c(N)nc2ccc(-c3[nH]c(C(C)(C)C)nc3-c3ccc(F)cc3)nc21 [ralimetinib]
Procedure, shortened: as §1

[11] = compound: CC(C)(O)CC(=O)NCCn1ccc2ncnc(Nc3ccc(Oc4cccc(C(F)(F)F)c4)c(Cl)c3)c21
Procedure, shortened: as §1

[12] = compound: CC(C)C1=C2N=C(C=C(N2N=C1)NCC3=CC=CC=C3)NCCCCCCN
Procedure, shortened: as §1

[13] = compound: CC1=C(C(CC(=O)N1)C2=CC=C(C=C2)C(F)(F)F)C(=O)NC3=C(C=C4C(=C3)C=NN4)F
Procedure, shortened: as §1

[14] = compound: CC1=C(C=C(C=C1)NC(=O)C2=CC(=CC=C2)N(C)C)NC(=O)C3=CC=C(C=C3)O
Procedure, shortened: as §1

[15] = compound: CC(=O)c1cnc2ccc(-c3cc(Cl)c(O)c(Cl)c3)nc2c1N[C@H]1CC[C@H](CN(C)C)CC1
Procedure, shortened: as §1

[16] = compound: CC1=CC=C(C=C1)SC2=C3C=C(SC3=CN=C2)C(=O)N
Procedure, shortened: as §1

Chain of UniProt Q4G0P3 (Q4G0P3 whole entry, looked up): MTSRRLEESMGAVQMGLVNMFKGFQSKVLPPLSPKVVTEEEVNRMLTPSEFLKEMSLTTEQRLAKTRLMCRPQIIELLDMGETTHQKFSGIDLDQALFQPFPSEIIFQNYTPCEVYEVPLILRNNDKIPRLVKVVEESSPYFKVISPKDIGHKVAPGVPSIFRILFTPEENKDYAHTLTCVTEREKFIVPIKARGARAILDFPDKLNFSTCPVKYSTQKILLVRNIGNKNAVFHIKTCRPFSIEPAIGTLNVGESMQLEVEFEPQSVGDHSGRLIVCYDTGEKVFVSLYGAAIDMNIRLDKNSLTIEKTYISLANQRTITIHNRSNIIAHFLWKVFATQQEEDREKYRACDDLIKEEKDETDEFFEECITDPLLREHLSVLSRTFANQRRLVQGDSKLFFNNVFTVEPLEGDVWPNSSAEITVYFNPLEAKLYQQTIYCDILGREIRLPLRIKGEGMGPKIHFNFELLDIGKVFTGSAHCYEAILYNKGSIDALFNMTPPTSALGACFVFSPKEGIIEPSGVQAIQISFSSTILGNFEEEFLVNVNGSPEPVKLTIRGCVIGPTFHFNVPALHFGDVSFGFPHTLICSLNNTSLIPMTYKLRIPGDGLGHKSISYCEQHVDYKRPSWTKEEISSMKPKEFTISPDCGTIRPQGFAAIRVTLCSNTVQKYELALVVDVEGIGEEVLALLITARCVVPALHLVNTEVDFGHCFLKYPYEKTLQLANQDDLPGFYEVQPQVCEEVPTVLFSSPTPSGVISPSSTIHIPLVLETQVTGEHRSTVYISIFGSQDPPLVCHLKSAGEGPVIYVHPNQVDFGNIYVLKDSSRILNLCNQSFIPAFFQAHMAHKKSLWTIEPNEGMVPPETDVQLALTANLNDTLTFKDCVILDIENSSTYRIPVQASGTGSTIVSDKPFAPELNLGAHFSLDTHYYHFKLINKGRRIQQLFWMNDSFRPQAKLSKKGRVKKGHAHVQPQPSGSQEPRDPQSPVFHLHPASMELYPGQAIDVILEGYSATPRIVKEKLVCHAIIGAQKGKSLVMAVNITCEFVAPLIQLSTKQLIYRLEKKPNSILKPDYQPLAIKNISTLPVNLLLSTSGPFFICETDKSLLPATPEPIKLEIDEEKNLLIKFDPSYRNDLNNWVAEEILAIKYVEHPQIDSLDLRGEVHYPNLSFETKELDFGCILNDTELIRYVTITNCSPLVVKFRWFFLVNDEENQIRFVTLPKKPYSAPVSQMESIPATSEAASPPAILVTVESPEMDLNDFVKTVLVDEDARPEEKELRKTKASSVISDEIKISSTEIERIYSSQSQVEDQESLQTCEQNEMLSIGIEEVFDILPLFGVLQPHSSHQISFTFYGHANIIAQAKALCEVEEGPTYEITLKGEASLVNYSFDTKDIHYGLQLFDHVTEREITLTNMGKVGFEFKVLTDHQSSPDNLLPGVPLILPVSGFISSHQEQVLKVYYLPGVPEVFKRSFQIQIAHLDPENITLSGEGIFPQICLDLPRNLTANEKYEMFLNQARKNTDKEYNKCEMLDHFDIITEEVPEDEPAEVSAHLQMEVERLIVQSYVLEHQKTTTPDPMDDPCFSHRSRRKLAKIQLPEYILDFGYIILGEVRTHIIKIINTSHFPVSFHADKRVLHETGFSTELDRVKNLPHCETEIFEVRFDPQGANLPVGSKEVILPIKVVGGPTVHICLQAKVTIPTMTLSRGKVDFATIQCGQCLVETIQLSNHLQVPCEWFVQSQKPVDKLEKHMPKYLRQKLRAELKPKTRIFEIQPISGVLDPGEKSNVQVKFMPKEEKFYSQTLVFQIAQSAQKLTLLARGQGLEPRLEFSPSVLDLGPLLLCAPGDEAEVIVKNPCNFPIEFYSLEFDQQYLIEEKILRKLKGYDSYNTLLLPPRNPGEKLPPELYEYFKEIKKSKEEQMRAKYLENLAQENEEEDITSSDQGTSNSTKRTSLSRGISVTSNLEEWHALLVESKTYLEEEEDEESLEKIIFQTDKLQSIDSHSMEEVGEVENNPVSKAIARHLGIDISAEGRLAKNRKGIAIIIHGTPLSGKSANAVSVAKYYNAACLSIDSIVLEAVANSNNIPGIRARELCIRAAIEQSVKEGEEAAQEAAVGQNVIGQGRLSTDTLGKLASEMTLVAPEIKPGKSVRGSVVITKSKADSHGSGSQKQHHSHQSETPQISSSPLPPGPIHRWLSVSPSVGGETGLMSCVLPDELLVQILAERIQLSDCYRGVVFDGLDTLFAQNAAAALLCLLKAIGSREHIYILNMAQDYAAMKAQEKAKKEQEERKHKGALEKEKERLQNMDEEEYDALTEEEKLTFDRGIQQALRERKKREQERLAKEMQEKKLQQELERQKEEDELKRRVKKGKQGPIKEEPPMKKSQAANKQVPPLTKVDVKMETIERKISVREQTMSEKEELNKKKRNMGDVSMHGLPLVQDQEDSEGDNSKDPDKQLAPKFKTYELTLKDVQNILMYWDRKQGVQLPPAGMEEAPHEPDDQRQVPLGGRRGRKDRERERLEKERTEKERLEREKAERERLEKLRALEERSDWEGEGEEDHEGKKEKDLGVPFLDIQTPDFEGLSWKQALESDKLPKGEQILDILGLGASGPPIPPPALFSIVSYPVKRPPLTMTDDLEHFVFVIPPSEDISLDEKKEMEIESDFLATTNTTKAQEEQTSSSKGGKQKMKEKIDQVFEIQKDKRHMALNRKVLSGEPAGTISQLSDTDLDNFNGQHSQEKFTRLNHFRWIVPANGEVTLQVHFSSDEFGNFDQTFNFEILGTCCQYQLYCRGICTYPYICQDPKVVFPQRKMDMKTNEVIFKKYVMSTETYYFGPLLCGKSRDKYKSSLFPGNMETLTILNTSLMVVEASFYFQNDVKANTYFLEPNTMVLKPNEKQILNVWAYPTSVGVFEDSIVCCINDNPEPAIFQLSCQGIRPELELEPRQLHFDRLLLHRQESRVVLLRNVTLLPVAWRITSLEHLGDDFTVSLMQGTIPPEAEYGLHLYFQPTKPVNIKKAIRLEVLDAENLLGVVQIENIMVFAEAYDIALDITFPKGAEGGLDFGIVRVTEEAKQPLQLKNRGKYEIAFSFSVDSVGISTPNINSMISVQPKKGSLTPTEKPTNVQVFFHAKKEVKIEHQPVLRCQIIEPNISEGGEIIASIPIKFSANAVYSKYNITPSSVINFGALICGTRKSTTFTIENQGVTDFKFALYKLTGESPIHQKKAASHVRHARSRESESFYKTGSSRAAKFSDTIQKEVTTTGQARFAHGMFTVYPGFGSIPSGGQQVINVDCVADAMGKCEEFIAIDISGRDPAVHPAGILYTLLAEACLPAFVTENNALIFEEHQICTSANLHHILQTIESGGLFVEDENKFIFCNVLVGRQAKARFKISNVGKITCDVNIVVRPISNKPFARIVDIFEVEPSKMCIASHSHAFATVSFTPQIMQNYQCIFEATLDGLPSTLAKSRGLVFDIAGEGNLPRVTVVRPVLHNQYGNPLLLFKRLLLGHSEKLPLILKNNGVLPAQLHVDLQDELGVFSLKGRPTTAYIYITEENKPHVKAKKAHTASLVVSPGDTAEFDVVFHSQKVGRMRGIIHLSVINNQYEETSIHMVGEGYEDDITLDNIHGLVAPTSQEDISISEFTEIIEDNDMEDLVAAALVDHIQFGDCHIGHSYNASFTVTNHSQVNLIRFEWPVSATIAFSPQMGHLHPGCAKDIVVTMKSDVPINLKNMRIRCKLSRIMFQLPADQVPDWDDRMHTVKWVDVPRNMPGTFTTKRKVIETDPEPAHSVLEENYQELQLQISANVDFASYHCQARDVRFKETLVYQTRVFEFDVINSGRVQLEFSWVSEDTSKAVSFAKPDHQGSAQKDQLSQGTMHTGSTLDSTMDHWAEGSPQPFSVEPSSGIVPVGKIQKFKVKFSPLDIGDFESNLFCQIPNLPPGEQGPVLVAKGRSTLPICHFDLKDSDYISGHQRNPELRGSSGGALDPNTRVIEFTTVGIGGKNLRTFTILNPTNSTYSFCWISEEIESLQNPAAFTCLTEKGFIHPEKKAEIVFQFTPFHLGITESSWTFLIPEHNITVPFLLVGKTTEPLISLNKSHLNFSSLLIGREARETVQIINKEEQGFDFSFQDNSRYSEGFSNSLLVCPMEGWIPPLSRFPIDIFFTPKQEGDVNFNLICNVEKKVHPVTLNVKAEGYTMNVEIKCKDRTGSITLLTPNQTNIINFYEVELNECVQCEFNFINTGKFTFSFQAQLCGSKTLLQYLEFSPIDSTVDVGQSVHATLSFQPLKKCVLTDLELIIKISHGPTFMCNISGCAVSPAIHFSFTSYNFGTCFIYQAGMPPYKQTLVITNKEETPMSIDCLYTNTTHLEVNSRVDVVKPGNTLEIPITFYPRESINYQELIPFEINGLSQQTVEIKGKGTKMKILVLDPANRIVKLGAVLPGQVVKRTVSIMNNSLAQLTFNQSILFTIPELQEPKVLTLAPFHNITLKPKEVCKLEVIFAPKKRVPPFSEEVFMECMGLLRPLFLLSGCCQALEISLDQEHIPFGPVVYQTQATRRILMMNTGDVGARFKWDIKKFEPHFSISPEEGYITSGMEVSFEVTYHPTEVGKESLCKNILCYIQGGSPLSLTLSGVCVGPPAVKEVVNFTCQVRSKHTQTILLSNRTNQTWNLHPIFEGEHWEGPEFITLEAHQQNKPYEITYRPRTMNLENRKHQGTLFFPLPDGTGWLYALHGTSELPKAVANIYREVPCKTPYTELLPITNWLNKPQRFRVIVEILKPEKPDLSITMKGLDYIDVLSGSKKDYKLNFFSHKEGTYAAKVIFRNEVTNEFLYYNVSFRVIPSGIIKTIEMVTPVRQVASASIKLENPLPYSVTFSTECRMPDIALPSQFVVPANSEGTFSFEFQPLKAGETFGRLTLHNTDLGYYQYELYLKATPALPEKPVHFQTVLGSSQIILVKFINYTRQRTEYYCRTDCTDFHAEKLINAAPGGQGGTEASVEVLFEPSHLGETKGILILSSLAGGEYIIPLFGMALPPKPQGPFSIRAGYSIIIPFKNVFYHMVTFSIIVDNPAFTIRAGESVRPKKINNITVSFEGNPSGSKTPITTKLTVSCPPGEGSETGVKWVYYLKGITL

Row | Target | log2 fold change [1] | log2 fold change [2] | log2 fold change [3] | log2 fold change [4] | log2 fold change [5] | log2 fold change [6] | log2 fold change (ibrutinib) | log2 fold change [7] | log2 fold change [8] | log2 fold change (erlotinib) | log2 fold change [9] | log2 fold change [10] | log2 fold change (IRAK-1-4 Inhibitor I) | log2 fold change (ralimetinib) | log2 fold change [11] | log2 fold change [12] | log2 fold change [13] | log2 fold change [14] | log2 fold change [15] | log2 fold change [16]
1 | HNRNPM (UniProt M0QZM1) | 0.07 | 0.044 | 0.246 | 0.066 | 0.046 | 0.086 | 0.003 | 0.121 | -0.068 | – | – | – | – | – | – | – | – | – | – | –
2 | HTT (UniProt P42858) | -0.051 | 0.037 | 0.032 | -0.138 | -0.04 | -0.05 | 0.11 | -0.032 | 0.035 | 0.018 | -0.067 | -0.041 | -0.027 | 0.065 | 0.008 | -0.032 | 0.047 | 0.04 | – | –
3 | HMGN5 (UniProt Q5JSK9) | – | – | -0.128 | – | 0.008 | -0.076 | 0.051 | – | – | – | – | – | – | – | – | – | -0.094 | – | -0.007 | -0.005
4 | JAK3 (UniProt P52333) | 0.037 | -0.075 | -0.041 | 0.23 | – | – | 0.076 | – | -0.016 | – | – | – | – | – | – | – | – | – | 0.056 | 0.078
5 | IMPDH2 (UniProt H0Y4R1) | -0.014 | 0.023 | -0.118 | -0.029 | 0.099 | 0.076 | -0.025 | 0.032 | -0.04 | – | – | -0.155 | 0.037 | -0.069 | -0.112 | – | -0.019 | 0.062 | -0.047 | 0.032
6 | ITM2B (UniProt Q9Y287) | 0.225 | -0.202 | 0.026 | 0.052 | – | – | -0.04 | -0.011 | 0.019 | -0.039 | 0.02 | 0.005 | 0.023 | 0.131 | -0.106 | -0.044 | 0.051 | -0.088 | – | –
7 | ISL2 (UniProt Q96A47) | – | – | 0.032 | – | – | – | 0.05 | -0.003 | -0.075 | -0.149 | 0.003 | -0.014 | 0.016 | 0.056 | -0.089 | 0.019 | – | 0.01 | – | –
8 | GYPA, A0A2R8Y7F9 | – | – | 0.066 | – | – | – | -0.019 | – | – | – | – | – | – | – | – | – | – | – | – | –
9 | GNB4 (UniProt Q9HAV0) | – | – | -0.049 | – | -0.035 | -0.005 | -0.104 | -0.036 | 0.073 | -0.017 | 0.067 | -0.057 | -0.024 | 0.009 | -0.026 | 0 | -0.05 | 0.084 | -0.071 | 0.202
10 | HYDIN (UniProt Q4G0P3) | -0.022 | 0.005 | – | 0.036 | -0.054 | 0.022 | – | -0.05 | – | – | – | 1.34 (active) | 0.712 | 0.148 | -0.071 | – | – | -0.107 | -0.076 | 0.017
11 | HMGA1 isoform 2 (UniProt P17096) | – | – | – | – | – | – | – | -0.229 | -0.034 | 0.042 | -0.043 | 0.022 | 0 | -0.122 | 0.088 | -0.029 | 0.047 | 0.054 | 0.053 | 0.01
12 | KDM5B isoform 2 (UniProt Q9UGL1) | 0.03 | -0.021 | 0.031 | -0.074 | -0.035 | 0.099 | -0.075 | -0.129 | -0.016 | 0.07 | 0.006 | 0.012 | 0.011 | -0.083 | -0.165 | -0.072 | – | -0.095 | -0.046 | -0.098
13 | IPP (UniProt Q9Y573) | -0.192 | -0.181 | – | -0.105 | 0.179 | 0.041 | – | -0.006 | – | -0.04 | -0.017 | 0.025 | -0.035 | 0.14 | -0.056 | -0.073 | – | 0.088 | 0.042 | -0.044
14 | IGFBP4 (UniProt P22692) | – | – | 0.218 | – | – | – | 0.035 | 0.236 | 0.123 | 0.06 | 0.025 | -0.033 | 0.016 | 0.012 | -0.087 | -0.029 | -0.021 | 0.037 | 0.169 | -0.139
15 | KIAA0930 isoform 2 (UniProt Q6ICG6) | -0.004 | -0.067 | -0.229 | 0.203 | 0.099 | -0.01 | -0.16 | -0.119 | 0.042 | – | – | -0.258 | -0.063 | 0.091 | -0.085 | – | -0.014 | -0.289 | -0.032 | -0.017
16 | ITPRIP (UniProt Q8IWB1) | – | – | – | – | – | – | – | 0.041 | – | 0.218 | -0.16 | – | – | – | – | 0.023 | – | – | – | –
17 | ITPR2 (UniProt Q14571) | – | – | – | – | – | – | – | -0.072 | – | 0.058 | 0.163 | -0.051 | 0.021 | 0.069 | -0.233 | 0.063 | -0.137 | -0.031 | -0.04 | -0.322
18 | IRS2 (UniProt Q9Y4H2) | – | – | 0.164 | – | – | – | -0.089 | -0.079 | 0.118 | 0.04 | -0.099 | 0.143 | -0.009 | 0.014 | 0.047 | 0.03 | 0.049 | -0.051 | -0.209 | 0.254
